Screening data from PubChem.
This is a sample that favours compounds with a hit; in the whole collection about 2.4% have one here.
D2 ag-1 – human D2 receptor agonism in beta-arrestin assay; activation, % (test concentration not listed); 360,000 tested, 0.084% active; DiscoveRx PathHunter D2 beta-arrestin, luminescence, 90 min; 100% = 57 uM dopamine signal; P14416; in the data active means activation above about 40%; inconclusive means between about 15% and that limit
Target sequence (P14416 whole entry, looked up): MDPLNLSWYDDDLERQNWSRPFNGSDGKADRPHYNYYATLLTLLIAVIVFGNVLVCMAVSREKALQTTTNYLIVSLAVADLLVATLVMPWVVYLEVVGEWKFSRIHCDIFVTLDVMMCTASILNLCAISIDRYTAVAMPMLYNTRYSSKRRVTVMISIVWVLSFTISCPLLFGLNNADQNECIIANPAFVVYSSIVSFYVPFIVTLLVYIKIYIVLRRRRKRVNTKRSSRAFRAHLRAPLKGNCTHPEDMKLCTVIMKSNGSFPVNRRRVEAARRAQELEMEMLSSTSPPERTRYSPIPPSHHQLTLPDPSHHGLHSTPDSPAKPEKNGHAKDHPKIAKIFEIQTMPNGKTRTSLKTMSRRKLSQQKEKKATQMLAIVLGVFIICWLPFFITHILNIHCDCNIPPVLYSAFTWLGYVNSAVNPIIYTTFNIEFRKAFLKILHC
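Agonist mode: compounds alone added to overnight-plated D2 PathHunter cells for 90 min at 37 C, with 57 uM final dopamine (EC100) defining full response. Beta-arrestin recruitment detected by chemiluminescent reagent, read after 1 h at ambient temperature.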
D2 PAM-1 – potentiates the human D2 dopamine receptor allosterically; P14416; DiscoveRx D2 beta-arrestin cells, luminescence, 90 min; 100% = 57 uM dopamine signal; potentiation, % (concentration not given with the values); 360,000 tested, 0.23% active; in the data active means potentiation above about 50%; inconclusive means mostly about 30% to 49%
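PathHunter D2 cells, attached overnight at 37 deg C, received compound in DMSO plus dopamine at EC20 (50 nM final) for 90 min at 37 deg C. Beta-arrestin recruitment was read as luminescence after 1 h with detection reagent at ambient temperature.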
D2 PAM-2 – positive allosteric modulators of human D2 dopamine receptor; HEK293 T-REx D2, calcium flux, EC20 dopamine potentiation; potentiation, % at 10 µM; 340,000 tested, 0.34% active; AID 485347;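 active means potentiation over 3 SD above the plate norm, cut at about 30% in these data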; further: 0% is about no effect
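Potentiation of an EC20 dopamine calcium response is measured in a force-coupled, tetracycline-inducible Hek293 Trex D2 line. Compound-only kinetic reads over 180 s flag agonists before dopamine addition.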
D2 antag – D2 dopamine receptor (human) antagonism | P14416 | HEK293 TREx D2 cells, calcium flux, dopamine EC80 | inhibition, % at 10 µM | 340,000 tested, 2% active | AID 485344; in the data active means inhibition above about 30%; inactive means below that, where a call was filed; further: 0% is about no effect
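Tetracycline-induced HEK293 TREx cells expressing D2 receptor forced-coupled to calcium signalling, loaded with no-wash calcium dye. Compounds added and calcium flux read 180 s, then dopamine added at EC80 and read a further 180 s.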
D2 ag-2 – activates the human D2 dopamine receptor; 340,000 tested, 0.53% active; P14416; HEK293 T-REx D2 cells, calcium flux agonist mode; activation, % at 2 µM; AID 485358;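 active means activation over 3 SD above normal in the single-dose calcium agonist read, cut at about 30% in these data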; further: 0% is about no effect
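Agonism is scored from calcium flux in a force-coupled, inducible HEK293 cell line expressing D2, read kinetically for 180 s after compound addition against dopamine controls.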
* marks the source's active call; other numbers are inactive results; ? = inconclusive; / = no result shown; ! = a repeat was not active.

SMILES	D2 ag-1	D2 PAM-1	D2 PAM-2	D2 antag	D2 ag-2
O=C(CCS(=O)(=O)Cc1ccc(Cl)cc1)NCCCN1CCN(c2ccccc2F)CC1	2	3	23	1	0
COc1ccc(NC(=O)c2cc(S(=O)(=O)N3CCOCC3)ccc2C)cc1S(=O)(=O)N1CCCCC1	0	5	/	/	/
Cn1c(CN2CCCCC2)nc2cc(NC(=O)c3ccccc3)ccc21	?	-3	-21	36*	34*
Cc1ccc(C(=O)C2CCN(CC(=O)Nc3ccc(N(C)C)cc3)CC2)cc1	-1	-19	-27	33*	0
CC(C)c1ccc(S(=O)(=O)N2CCN(CC(O)CN3CCOCC3)CC2)cc1 (stereo unspecified)	-5	-6	1	-2	0
Cc1cccc(C)c1OCCN1C(=O)NC(C)(c2ccccc2)C1=O (stereo unspecified)	-5	-6	39*	-8	1
COc1ccc(C(=O)CSc2nnc(CNC(=O)c3ccccc3)o2)cc1	-1	-9	-17	8	1
CCCCN(C)C(=O)c1ccc(S(=O)(=O)N2CCOCC2)cc1	-2	0	3	33*	0
COCCNC(=O)c1nn(-c2ccc(C)cc2)c(=O)n(C)c1=O	/	/	0	/	/
O=C(Nc1ccc(F)c(Cl)c1)C1CCCN(c2cnccn2)C1 (stereo unspecified)	1	-30	32*!	8	0
S=C(NCCc1ccccc1)N1CCOCC1	-2	-7	-4	29	0
COC(=O)c1ccc(CN2CCCCC2)cc1	-4	-30	-25	35*	0
CCC(C)[C@H](NC(=O)N1CCn2c1nc1ccccc12)C(=O)NCc1ccccc1 (stereo partly specified)	-4	-5	32*	-1	0
COc1ccc(C2N(S(=O)(=O)c3ccc(C)cc3)CCN2S(=O)(=O)c2ccc(C)cc2)cc1	0	-13	-4	36*	1
CCc1noc(C)c1C(=O)NNC(=O)c1nn(C)c(=O)c2ccccc12	-3	-1	-6	57*	0
Cc1ccc(C)c(NC(=O)c2cc(C)nc3ccccc23)c1	0	13	1	-2	-2
CC(=O)c1ccc2c(c1)C1C=CCC1C(c1ccncc1)N2 (stereo unspecified)	6	86*	2	7	7
O=C(CN1CCN(CCC(=O)Nc2ccccc2F)CC1)Nc1ccc(Cl)cc1	5	2	8	129*	-1
CN1CCC(=O)N(CCSc2ccc(Br)cc2)CC1	-3	-13	3	53*	-1
O=C(CNC(=O)c1ccco1)NCC(=O)OCc1c(F)cccc1Cl	2	4	13	-2	1
Cn1cc2cc(NC(N)=S)ccc2n1	0	-5	0	-13	-1
N/C(=N\OC(=O)c1ccc(Cl)c([N+](=O)[O-])c1)c1ccccn1	10	?	36*	6	5
Cc1cccc(N2CCN(CCCNC(=O)C3CCCN(c4ncnc5c4nc4n5CCCCC4)C3)CC2C)c1 (stereo unspecified)	-1	-13	0	56*	-1
COc1ccc(CC(=O)NCC2COc3ccccc3O2)cc1 (stereo unspecified)	2	-1	4	-6	0
CC(NC(=O)c1cccs1)C(c1cccs1)N1CCN(Cc2ccccc2)CC1 (stereo unspecified)	-1	-30	1	-7	-1
SMILES	D2 ag-1	D2 PAM-1	D2 PAM-2	D2 antag	D2 ag-2
Cc1ccc(NC(=O)c2ncn(CCCN3CCN(c4ccccn4)CC3)n2)cc1C	0	-12	/	/	/
CNC(=O)Cn1nc(-c2ccc(C)c(S(=O)(=O)N(C)C)c2)c2ccccc2c1=O	-2	-7	38*	-6	-1
Cc1ccc(-c2c(CN3CCN(c4cc(Cl)ccc4C)CC3)csc2C)cc1	/	/	4	/	0
Cc1cc2nc3c(=O)n(CCc4ccccc4)c(=O)[nH]c3nc2cc1N	8	18	-8	-13	95*
CCOc1cccc(OCCCCN2CCCCC2)c1	-2	-33	-18	-10	1
COc1ccc(S(=O)(=O)N(CC(=O)Nc2cccc(C)c2)c2ccc(C)cc2)cc1OC	/	/	11	/	0
O=C(O)c1cc(-c2cccs2)nc2ccc(Br)cc12	/	/	0	34*	0
O=C(NCc1ccco1)c1ccc(S(=O)(=O)N2CCCc3ccccc32)cc1	1	-4	-13	40*	3
COc1cc(C=O)ccc1OCCSc1ccc(C)cc1	1	-2	-1	-4	-1
CC1CCCN(CCOc2ccc(Br)cc2)C1 (stereo unspecified)	0	-19	-29	63*	0
CCc1ccc(NC(=O)C2CCN(S(=O)(=O)c3ccc4c(c3)NC(=O)C(C)S4)CC2)cc1 (stereo unspecified)	0	-9	8	5	0
Cn1c(=O)c2c(nc(N/N=C/c3ccco3)n2C)n(C)c1=O	2	4	-1	52*	0
Cc1cccc(CNC(=O)CSCc2cnn(-c3ccccc3)c2-n2cccc2)c1	/	/	4	/	1
O=c1[nH]nc(CNc2ccc(C(F)(F)F)cc2)c2ccccc12	6	1	7	0	1
COc1ccc([N+](=O)[O-])cc1NCc1c(F)cccc1F	3	-4	/	/	/
N#Cc1ccsc1NC(=O)CN1C(=O)NC2(CCCC2)C1=O	/	/	-20	40*	0
OC(CNCC1CCCCC1)COc1ccccc1 (stereo unspecified)	-1	-22	-20	46*	0
Cc1ccc(NC(=O)c2cccc(N3CCCS3(=O)=O)c2)cc1C	/	/	1	/	0
O=c1c2c(nc3cc(-c4ccc(Br)cc4)[nH]n13)CCCC2	-2	-13	-27	54*	11
Cc1ccccc1NCC(=O)N/N=C/C(Br)=C/c1ccccc1	0	-8	33*	-6	-1
Cc1ccnc2c1ccc1cccnc12	3	-9	-3	0	0
O=S1(=O)C=CC(Sc2nc3ccccc3[nH]2)C1 (stereo unspecified)	-4	-2	-2	-3	-2
O=C(c1cccnc1)N1CCN(Cc2cccc(F)c2)CC1	2	-7	6	13	1
COc1cccc(CN2CCN(C3CCN(c4ccccc4F)CC3)CC2CCO)c1 (stereo unspecified)	-2	-16	-23	8	3
COc1ccccc1N1C(=O)c2ccc(C(=O)Nc3ccc(C(=O)O)cc3)cc2C1=O	-1	-8	18	1	1
COc1ccc(Nc2cc(C(=O)NCCc3ccc(C)cc3)c3ccccc3n2)c(OC)c1	/	/	17	/	-1
CCOC(=O)C1(C)CCN1C(=O)c1ccccc1 (stereo unspecified)	-4	-6	/	/	/
